In PubChem BioAssay (NCATS):
Results filed as inconclusive are left out. Active and inactive are the calls of the source. The call rests on the fitted dose curve; in most records, active means well fitted curve in the direction sought with a large enough effect; inconclusive means small, poorly fitted or top-dose-only effect, or another doubt; inactive means no such curve, though single readings can be large; an effect the other way counts as inactive or inconclusive.

Columns and labels:
[1] = system: HEK293; experiment: Cytotoxic Profiling of Annotated Libraries Using Quantitative High-Throughput Screening (AID 1296008); details: Five cell lines viability, CellTiter-Glo ATP luminescence, 48-72 h; max response: active compounds read low; further: nearly all actives have a fitted effect of over 60% in size; further: potency means the concentration at half of the fitted maximal effect; on max response: on the % scale 0 is the no-effect control and ±100 the full control effect
Procedure, shortened: (§1)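 Cytotoxicity was measured as CellTiter-Glo ATP luminescence, read after 10 min at room temperature. Compound treatment of the cells lasted 48 or 72 hr at 37 degrees Celsius in a qHTS format.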

[2] = system: HaCat; experiment: as above; details: Five cell lines viability, CellTiter-Glo ATP luminescence, 48-72 h; max response: active compounds read low
Procedure, shortened: as §1

[3] = system: NIH3T3; experiment: as above; details: Five cell lines viability, CellTiter-Glo ATP luminescence, 48-72 h; max response: active compounds read low
Procedure, shortened: as §1

[4] = system: HACAT; experiment: qHTS assay to identify novel small-molecules to repurpose for Merkel cell carcinoma treatment (AID 1296009); details: MCC and control cell lines, CellTiter-Glo viability, 72 h; at 44.8 µM (top of the series) unless noted; further: nearly all actives have a fitted effect of over 60% in size
Procedure, shortened: (§2)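 Cell viability measured by CellTiter-Glo following 72 hr compound treatment at 37 degree celsius, with NPC and MIPE libraries tested in 8- and 11-point concentration series.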

[5] = system: NIH3T3; experiment: as above; details: MCC and control cell lines, CellTiter-Glo viability, 72 h; series mostly up to 44.8 µM
Procedure, shortened: as §2

[6] = system: CAOV3; experiment: Primary qHTS to identify gynecologic anti-cancer compounds using libraries of approved drugs and bioactive compounds (AID 1345084); details: Gynecologic cancer cell panel viability, ATPlite luminescence, 48 h; series mostly up to 57.5 µM; further: nearly all actives have a fitted effect of over 55% in size; further: potency means the concentration at half of the fitted maximal effect; on activity change, negative = cytotoxicity: on the % scale 0 is the no-effect control and ±100 the full control effect
Procedure, shortened: (§3)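 Cells, 1,000 per well, were allowed to settle for 16 h at 37 C before compound addition. Five concentrations were tested for 48 h, and viability was read by ATPlite luminescence after 15 min at room temperature.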

[7] = system: CASKI; experiment: as above; details: Gynecologic cancer cell panel viability, ATPlite luminescence, 48 h; series mostly up to 57.5 µM
Procedure, shortened: as §3

[8] = system: Es-2; experiment: as above; details: Gynecologic cancer cell panel viability, ATPlite luminescence, 48 h; series mostly up to 57.5 µM
Procedure, shortened: as §3

[9] = system: HeLa; experiment: as above; details: Gynecologic cancer cell panel viability, ATPlite luminescence, 48 h; series mostly up to 57.5 µM
Procedure, shortened: as §3

[10] = system: Hek293T; experiment: as above; details: Gynecologic cancer cell panel viability, ATPlite luminescence, 48 h, control line for the selectivity index; series mostly up to 57.5 µM
Procedure, shortened: as §3

[11] = system: JEG-3; experiment: as above; details: Gynecologic cancer cell panel viability, ATPlite luminescence, 48 h; series mostly up to 57.5 µM
Procedure, shortened: as §3

[12] = system: OV90; experiment: as above; details: Gynecologic cancer cell panel viability, ATPlite luminescence, 48 h; series mostly up to 57.5 µM
Procedure, shortened: as §3

[13] = system: PA-1; experiment: as above; details: Gynecologic cancer cell panel viability, ATPlite luminescence, 48 h; series mostly up to 57.5 µM
Procedure, shortened: as §3

[14] = system: CRL-7250; experiment: Cytotoxic Profiling of Annotated Libraries Using Quantitative High-Throughput Screening (AID 1296008); details: Five cell lines viability, CellTiter-Glo ATP luminescence, 48-72 h; max response: active compounds read low; further: nearly all actives have a fitted effect of over 60% in size; further: potency means the concentration at half of the fitted maximal effect; on max response: on the % scale 0 is the no-effect control and ±100 the full control effect
Procedure, shortened: as §1

[15] = system: KB-3-1; experiment: as above; details: Five cell lines viability, CellTiter-Glo ATP luminescence, 48-72 h; max response: active compounds read low
Procedure, shortened: as §1

[16] = system: C33A; experiment: Primary qHTS to identify gynecologic anti-cancer compounds using libraries of approved drugs and bioactive compounds (AID 1345084); details: Gynecologic cancer cell panel viability, ATPlite luminescence, 48 h; series mostly up to 57.5 µM; further: nearly all actives have a fitted effect of over 55% in size; further: potency means the concentration at half of the fitted maximal effect; on activity change, negative = cytotoxicity: on the % scale 0 is the no-effect control and ±100 the full control effect
Procedure, shortened: as §3

[17] = system: SKOV3; experiment: as above; details: Gynecologic cancer cell panel viability, ATPlite luminescence, 48 h; series mostly up to 57.5 µM
Procedure, shortened: as §3

C=C1CO[C@@]2(O[C@H]3CC4C5CC=C6C[C@@H](O)C[C@@H](O[C@@H]7OC[C@H](O)[C@H](O[C@@H]8OC[C@@H](O)[C@H](O)[C@H]8O)[C@H]7O[C@@H]7O[C@@H](C)[C@H](OC(C)=O)[C@@H](OC(C)=O)[C@H]7OC(C)=O)[C@]6(C)C5CC[C@]4(C)[C@@H]3[C@@H]2C)[C@@H](O)[C@H]1OC1OC(C)C(O)C(O)C1O (stereo partly drawn)
inactive: max response [1] -19.9% | outcome [2] | outcome [3] | outcome [4] inactive [at 9.27 µM] | outcome [5] inactive [at 9.27 µM] | activity change, negative = cytotoxicity [6] -13% [at 6.55 µM] | activity change, negative = cytotoxicity [7] -16.5% [at 6.55 µM] | activity change, negative = cytotoxicity [8] -0.0762% [at 6.55 µM] | activity change, negative = cytotoxicity [9] -7.77% [at 6.55 µM] | activity change, negative = cytotoxicity [10] -3.45% [at 6.55 µM] | activity change, negative = cytotoxicity [11] -10.9% [at 6.55 µM]
active: Potency [12] 2.82 µM | Potency [13] 3.55 µM

NC(=O)c1cnc(N[C@@H]2CCCC[C@@H]2N)nc1Nc1cccc(-n2nccn2)c1
active: Potency [1] 11.7 µM | Potency [2] 13.2 µM | Potency [3] 23.4 µM

CCCC(Nc1nc(-c2ccc(NC(=O)NCC)c(OC)c2)ncc1C)c1cccnc1 (stereo not drawn)
inactive: Potency [6]
active: Potency [14] 0.206 µM | Potency [15] 0.146 µM | Potency [8] 0.251 µM | Potency [9] 0.158 µM | Potency [13] 0.251 µM

CC(C)(C)c1ccc(-c2nc3c(N4CCN(Cc5ccc6nccnc6c5)CC4)cccc3[nH]2)cc1
active: Potency [1] 4.11 µM
inactive: max response [2] -27.9%

CNc1nc(Nc2ccc(C(=O)N3CCOCC3)cc2OC)nc2[nH]cc(Cl)c12
active: Potency [15] 10.3 µM
inactive: max response [14] 1.38% | Potency [16] | Potency [6] | Potency [7] | Potency [8] | Potency [9] | Potency [10] | Potency [11] | Potency [12] | Potency [17]

CCCCc1c(-c2ccc(OC)cc2)[nH]c2nccnc12
inactive: outcome [14] | max response [15] 2.93% | Potency [6] | Potency [7] | Potency [8] | Potency [9] | Potency [10] | Potency [11] | Potency [12] | Potency [13]

COc1ccccc1N1CCN(c2ncnc3n[nH]c(Br)c23)CC1
inactive: max response [14] -14.5% | outcome [3] | Potency [5] | Potency [16] | Potency [6] | Potency [7] | Potency [8] | Potency [10] | Potency [11] | Potency [12] | Potency [13] | Potency [17]

CS(=O)(=O)Nc1ccc2oc3c(OC(F)F)ccc(C(=O)Nc4c(Cl)cncc4Cl)c3c2c1
inactive: max response [14] -13.5% | max response [3] -9.63% | Potency [16] | Potency [6] | Potency [7] | Potency [8] | Potency [10] | Potency [11] | Potency [12] | Potency [13] | Potency [17]

CCn1c(-c2nonc2N)nc2c(C#CC(C)(C)O)ncc(OCC3CCCNC3)c21 (stereo not drawn)
inactive: outcome [2] | outcome [3] | outcome [4] | Potency [5] | Potency [8] | Potency [9] | Potency [11]
active: Potency [1] 0.82 µM | Potency [13] 28.2 µM

C[C@@H]1COCCN1c1cc(=O)n2c(n1)N(Cc1cncc(Cl)c1)[C@H](C(F)(F)F)CC2
active: Potency [1] 4.17 µM
inactive: max response [2] -6.64%

CO[C@@H]1CC(OC2CCC3(C)C(CCC45CCC(C6=CC(=O)OC6)C(C)(CCC43)C5=O)C2)O[C@H](C)[C@@H]1O[C@@H]1O[C@H](CO[C@@H]2O[C@H](CO)[C@@H](O)[C@H](O)[C@H]2O)[C@@H](O)[C@H](O)[C@H]1O (stereo partly drawn)
inactive: max response [3] -1.96% | activity change, negative = cytotoxicity [7] -0.149% [at 11.6 µM] | activity change, negative = cytotoxicity [12] -22.2% [at 11.6 µM]
active: Potency [14] 2.46 µM | Potency [15] 3.48 µM | Potency [8] 3.16 µM

O=C1C[C@]23C=CCN4CCC5c6cc7c(cc6N1[C@@]5(CC2)C43)OCO7 (stereo partly drawn)
inactive: max response [14] -12% | max response [3] -4.65% | Potency [16] | Potency [6] | Potency [7] | Potency [8] | Potency [9] | Potency [10] | Potency [11] | Potency [12] | Potency [13]

Cn1ncc2cc(-c3cnc(N)c(Cl)c3N3CCC4(CCNC4=O)CC3)ccc21
inactive: outcome [14] | outcome [15] | Potency [16] | Potency [6] | Potency [7] | Potency [8] | Potency [9] | Potency [10] | Potency [11] | Potency [12] | Potency [13] | Potency [17]

CC1(C)CCCC2(C)C1C(=O)C=C(C(=O)O)C2(O)C(=O)O (stereo not drawn)
inactive: max response [14] -16% | max response [3] -3.77% | Potency [16] | Potency [6] | Potency [7] | Potency [8] | Potency [9] | Potency [10] | Potency [11] | Potency [12] | Potency [13] | Potency [17]

CC1(C)SCCN(S(=O)(=O)c2ccc(Oc3ccncc3)cc2)[C@H]1C(=O)NO
inactive: max response [14] -1.93% | max response [15] -10.1% | max response [3] 2.44% | Potency [16] | Potency [6] | Potency [8] | Potency [9] | Potency [10] | Potency [11] | Potency [12] | Potency [13] | Potency [17]

Cn1cc(-c2ccc3c(c2)CCN3C(=O)Cc2cccc(C(F)(F)F)c2)c2c(N)ncnc21
inactive: max response [3] -21.2% | Potency [16] | Potency [6] | Potency [7] | Potency [8] | Potency [9] | Potency [10] | Potency [11] | Potency [12] | Potency [13]
active: Potency [14] 16.4 µM
